This is an account of results in PubChem BioAssay (Tox21).

The nature of experiment [1]: qHTS assay to identify small molecule antagonists of the estrogen related receptor (ERR) signaling pathway from Tox21 library - cell viability counter screen (AID 1224834). Further: nearly all actives have a fitted effect of over 30% in size. Further: potency means the concentration at half of the fitted maximal effect. The essentials: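 Cytotoxicity of test substances is gauged in the same ERR cells used for the antagonist screen, after 17.5 h of compound treatment at 37 C, by CellTiter-Fluor fluorescence measured after 30 min.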
For orientation: qHTS replaces the single test concentration by a dilution series.

Experiment [2] has as its target Luciferin 4-monooxygenase (Photinus pyralis) (UniProt P08659). As to the kind of experiment: qHTS assay to identify small molecule inhibitors of firefly luciferase (AID 1224835). Further: nearly all actives have a fitted effect of over 25% in size. Further: potency means the concentration at half of the fitted maximal effect. The gist of the method: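 Inhibition of purified Photinus luciferase is measured by luminescence. Substrate levels (D-luciferin, ATP) sit at their KM values. Each compound is tested in a concentration series.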

Experiment [3] can be described thus: qHTS assay to identify small molecule agonists of the constitutive androstane receptor (CAR) signaling pathway - cell viability counter screen (AID 1224836). Further: nearly all actives have a fitted effect of over 45% in size. Further: potency means the concentration at half of the fitted maximal effect. The gist of the method:
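Cell viability multiplexed with the CAR agonist screen: CellTiter-Fluor fluorescence after 23 hr at 37 C. HepG2-CYP2B6-hCAR cells got compounds at 15 concentrations with PK11195 at 0.75 uM final.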

Experiment [4] is described as follows: qHTS assay to identify small molecule antagonists of the constitutive androstane receptor (CAR) signaling pathway - cell viability counter screen (AID 1224837). Further: nearly all actives have a fitted effect of over 45% in size. Further: potency means the concentration at half of the fitted maximal effect. The essentials: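 Multiplexed cytotoxicity read-out for the CAR antagonist screen: double-stable HepG2-CYP2B6-hCAR cells co-treated with 50 nM CITCO (final) and compound over 15 concentrations, incubated 23 hr, then assessed by CellTiter-Fluor fluorescence.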

For experiment [5], the target named is Nuclear receptor subfamily 1 group I member 3 (Homo sapiens) (UniProt Q14994). As to the kind of experiment: qHTS assay to identify small molecule antagonists of the constitutive androstane receptor (CAR) signaling pathway (AID 1224838). Further: nearly all actives have a fitted effect of over 40% in size. Further: potency means the concentration at half of the fitted maximal effect. The essentials: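 Compounds were titrated across 15 concentrations onto HepG2 cells double-stably expressing hCAR and a CYP2B6-2.2kb reporter, together with 50 nM CITCO (final). After 24 h at 37 C, luciferase activity was measured by luminescence.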

For experiment [6] the target is unchanged. In words: qHTS assay to identify small molecule agonists of the constitutive androstane receptor (CAR) signaling pathway (AID 1224839). Further: nearly all actives have a fitted effect of over 15% in size. Further: potency means the concentration at half of the fitted maximal effect. The gist of the method: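 Luminescent ONE-Glo read-out after 24 hr, 37 C exposure of double-stable HepG2-CYP2B6-hCAR reporter cells to a 15-point compound series, in the presence of 0.75 uM PK11195 (final).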
Experiment [7] can be described thus: qHTS assay to identify small molecule antagonists of the estrogen related receptor signaling pathway with the pleiotropic PPARgamma coactivator (PGC) from Tox21 10K library - cell viability counter screen (AID 1224840; active means well fitted cell-killing curve with a large enough effect in the repeat runs, not every such curve was filed as active; further: nearly all actives have a fitted effect of over 40% in size; further: potency means the concentration at half of the fitted maximal effect). The essentials: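 Step one, plate 2,000 PGC/ERR cells per well; step two, incubate 6 h at 37 C/5% CO2; step three, pin-transfer compounds; step four, incubate 17.5 h; step five, add CellTiter-Fluor and read fluorescence after 30 min.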

Experiment [8] addresses Thyrotropin receptor (Homo sapiens) (UniProt P16473). In words: qHTS assay to identify small molecule agonists of the thyroid stimulating hormone receptor (TSHR) signaling pathway (AID 1224843; calls by dose curve; further: nearly all actives have a fitted effect of over 45% in size; further: potency means the concentration at half of the fitted maximal effect). The essentials:
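HEK293 cells stably bearing the thyrotropin receptor were plated at 800 cells/well and challenged with compound (30 min, RT). Accumulated cAMP was quantified via cAMP-d2 competing for cryptate-tagged antibody.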

A short description of experiment [9]: qHTS assay to identify small molecule agonists of the hypoxia (HIF-1) signaling pathway - cell viability counter screen (AID 1224844; calls by dose curve; further: nearly all actives have a fitted effect of over 50% in size). The gist of the method: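 Tox21 10K compounds were added to HRE-bla ME-180 cells (0.5% dialyzed FBS) and incubated 17 hrs at 37C; ATP-based CellTiter-Glo luminescence then reported cell viability in the same wells.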
Experiment [10] in a line: qHTS assay to identify small molecule agonists of H2AX (AID 1224845; active means well fitted activation curve with a large enough effect in the signal ratio in the repeat runs, not every such curve was filed as active; the % refers to the signal ratio; further: potency means the concentration at half of the fitted maximal effect). The essentials:
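Phospho-H2AX Ser139 measured by HTRF (ex 320 nm; em 665 and 620 nm) after 24 hr antibody incubation. Compounds, 15 concentrations, 0.76% DMSO, were applied to CHO-K1 cells for 3hr at 37C before lysis.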

Experiment [11] in a line: qHTS assay to identify small molecule agonists of the hypoxia (HIF-1) signaling pathway (AID 1224846; active means well fitted activation curve with a large enough effect in the signal ratio in the repeat runs, not every such curve was filed as active; the % refers to the signal ratio). The essentials:
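Steps: seed ME-180 HRE-bla cells (2,000/well, 0.5% dialyzed FBS); incubate 5 hrs at 37C; pin-transfer compounds or DMSO; incubate 17 hrs; add LiveBLAzer B/G substrate CCF4-AM; measure reporter activation by FRET.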

Experiment [12] in a line: qHTS assay to identify small molecule agonists of H2AX - cell viability counter screen (AID 1224847; calls by dose curve;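 further: wild-type CHO-K1 cells; top concentration of the series differs between compounds; nearly all actives have a fitted effect of over 30% in size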). The essentials: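 Counter-screen for viability: CellTiter-Glo ATP luminescence read after 3 h compound treatment (15-point titration, 0.76% DMSO final) of CHO-K1 cells at 37C, with 30 min room-temperature reagent incubation.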
Experiment [13] is described as follows: qHTS RealTime-Glo MT Cell Viability Assay in HepG2 cells - 24 hour (AID 1224867). Further: nearly all actives have a fitted effect of over 50% in size. Further: potency means the concentration at half of the fitted maximal effect. The essentials:
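Compound treatment began 5 h after plating HepG2 cells (600/well) with NanoLuc luciferase and prosubstrate. Plates stayed at 37 C for 40 h; luminescence was captured at six time points, 0 h through 40 h.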

Experiment [14] can be described thus: qHTS RealTime-Glo MT Cell Viability Assay in HEK293 cells - 32 hour (AID 1224868). Further: nearly all actives have a fitted effect of over 50% in size. Further: potency means the concentration at half of the fitted maximal effect. The essentials: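 Quantitative high-throughput screen of the Tox21 10K library in HEK293: cells and RealTime-Glo reagents plated together, compound added at 5 h, luminescence monitored through 40 h at 37 C.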
Experiment [15] is described as follows: A CellTox Green Cytotoxicity Assay to monitor cytotoxicity in HEK293 cells - 0 hour (AID 1224869). Further: nearly all actives have a fitted effect of over 50% in size. The gist of the method:
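Cytotoxicity was tracked continuously in HEK293 cells by a DNA-binding dye excluded from viable cells. Compounds were transferred in DMSO 5 h after seeding; fluorescence was recorded at intervals up to 40 h.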

A short description of experiment [16]: qHTS RealTime-Glo MT Cell Viability Assay in HepG2 cells - 40 hour (AID 1224870). Further: nearly all actives have a fitted effect of over 50% in size. The essentials: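 Real-time viability: cells seeded at 600 per well together with NanoLuc and cell-permeant prosubstrate, compounds added after 5 h incubation. Luminescence tracked at 0, 8, 16, 24, 32 and 40 h of exposure.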
Experiment [17] in a line: qHTS assay to identify small molecule antagonists of the estrogen related receptor signaling pathway with the pleiotropic PPARgamma coactivator (PGC) from Tox21 10K library (AID 1224841; call rule not given here; further: potency means the concentration at half of the fitted maximal effect). The gist of the method:
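Antagonism in this quantitative HTS is taken from loss of luciferase signal in PGC/ERR cells. Cells (2,000/well) are treated with compounds in DMSO after a 6 h settling period and read by One-Glo luminescence after 18 h.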

A short description of experiment [18]: qHTS assay to identify small molecule agonists of the estrogen related receptor signaling pathway with the pleiotropic PPARgamma coactivator (PGC) from Tox21 10K library (AID 1224842). Further: nearly all actives have a fitted effect of over 15% in size. The gist of the method: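 Luminescence from One-Glo (30 min, room temperature) measured after PGC/ERR cells had 18 h at 37 C with pinned compound (23 nL in DMSO). Cells had been seeded at 2,000 per well and pre-incubated 6 h.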

The nature of experiment [19]: qHTS assay to identify small molecule agonists of the estrogen related receptor (ERR) signaling pathway from Tox21 library (AID 1224849; calls by dose curve; further: nearly all actives have a fitted effect of over 15% in size). Particulars: ERR reporter cell line, ONE-Glo luciferase, 18 h; at 92.4 µM (top of the series) unless noted. The gist of the method: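 Agonist signal is luciferase luminescence from an ERR reporter cell line treated 18 h at 37 C with DMSO-dissolved compounds, read 30 min after ONE-Glo addition at room temperature.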

Experiment [20] is described as follows: qHTS assay to identify small molecule antagonists of the estrogen related receptor (ERR) signaling pathway from Tox21 library (AID 1224848). Further: nearly all actives have a fitted effect of over 50% in size. Further: potency means the concentration at half of the fitted maximal effect. The essentials: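 Reading was by luminescence 30 min after ONE-Glo addition. Before that, ERR cells at 2,000 per well had rested 6 h at 37 C/5% CO2 and then received pin-tooled compounds in DMSO for 18 h at 37 C.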

The structures appear in SMILES notation. Values without a mark were called inactive. Records with an inconclusive call do not appear. The source made the active and inactive calls. Unless noted, the call rests on the fitted dose curve; in most records, active means well fitted curve in the direction sought with a large enough effect in the repeat runs; inconclusive means weak or mixed curves; inactive means no such curve, though single readings can be large; an effect the other way counts as inactive or inconclusive.
On the % scale 0 is the no-effect control and ±100 the full control effect.

Chain of Thyrotropin receptor (Homo sapiens) (P16473 whole entry, looked up): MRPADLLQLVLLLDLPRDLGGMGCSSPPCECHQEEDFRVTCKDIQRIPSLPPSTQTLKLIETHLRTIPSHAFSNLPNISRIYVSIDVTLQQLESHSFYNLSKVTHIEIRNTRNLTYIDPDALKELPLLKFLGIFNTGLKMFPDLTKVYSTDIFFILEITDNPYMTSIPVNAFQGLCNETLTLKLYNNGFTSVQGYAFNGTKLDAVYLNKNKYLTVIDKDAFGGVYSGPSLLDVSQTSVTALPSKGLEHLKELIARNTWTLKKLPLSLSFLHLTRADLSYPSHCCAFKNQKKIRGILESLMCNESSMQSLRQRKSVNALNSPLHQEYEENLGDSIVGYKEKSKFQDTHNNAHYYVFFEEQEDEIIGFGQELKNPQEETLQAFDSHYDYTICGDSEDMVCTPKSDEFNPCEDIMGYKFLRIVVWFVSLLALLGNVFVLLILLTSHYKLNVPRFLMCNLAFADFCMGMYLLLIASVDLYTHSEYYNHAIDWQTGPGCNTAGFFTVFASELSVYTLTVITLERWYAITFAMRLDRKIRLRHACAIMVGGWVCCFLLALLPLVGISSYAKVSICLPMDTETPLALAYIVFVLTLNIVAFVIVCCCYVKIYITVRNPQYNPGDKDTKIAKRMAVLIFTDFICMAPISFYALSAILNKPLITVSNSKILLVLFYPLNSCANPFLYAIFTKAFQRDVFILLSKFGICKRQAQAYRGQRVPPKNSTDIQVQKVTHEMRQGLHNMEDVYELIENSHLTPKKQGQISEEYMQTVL
Chain of Luciferin 4-monooxygenase (Photinus pyralis) (P08659 whole entry, looked up): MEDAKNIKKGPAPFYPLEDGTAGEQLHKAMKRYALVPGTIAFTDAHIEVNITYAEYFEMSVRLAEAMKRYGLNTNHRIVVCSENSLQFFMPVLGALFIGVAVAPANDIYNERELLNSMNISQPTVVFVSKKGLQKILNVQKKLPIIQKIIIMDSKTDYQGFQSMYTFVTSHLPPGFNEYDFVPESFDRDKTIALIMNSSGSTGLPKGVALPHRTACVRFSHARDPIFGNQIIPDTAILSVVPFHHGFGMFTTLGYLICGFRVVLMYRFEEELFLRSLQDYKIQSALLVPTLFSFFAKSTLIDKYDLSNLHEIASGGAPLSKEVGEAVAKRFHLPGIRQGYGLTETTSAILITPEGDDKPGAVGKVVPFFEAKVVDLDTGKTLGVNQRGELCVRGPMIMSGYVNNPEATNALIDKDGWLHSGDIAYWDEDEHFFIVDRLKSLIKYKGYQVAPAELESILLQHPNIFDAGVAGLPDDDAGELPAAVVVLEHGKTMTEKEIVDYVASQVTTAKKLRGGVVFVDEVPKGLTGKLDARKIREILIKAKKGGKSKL
Chain of Nuclear receptor subfamily 1 group I member 3 (Homo sapiens) (Q14994 whole entry, looked up): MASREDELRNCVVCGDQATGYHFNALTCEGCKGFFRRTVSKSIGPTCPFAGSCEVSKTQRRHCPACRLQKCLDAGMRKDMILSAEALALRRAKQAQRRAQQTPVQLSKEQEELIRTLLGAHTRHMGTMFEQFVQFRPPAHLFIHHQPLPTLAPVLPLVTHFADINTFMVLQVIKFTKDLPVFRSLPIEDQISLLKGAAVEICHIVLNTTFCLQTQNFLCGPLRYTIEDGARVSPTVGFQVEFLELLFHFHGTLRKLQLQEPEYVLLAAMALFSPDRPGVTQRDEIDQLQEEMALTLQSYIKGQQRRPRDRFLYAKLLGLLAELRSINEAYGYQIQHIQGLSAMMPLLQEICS

For the compound `CCOC(=O)c1ccccc1S(=O)(=O)NC(=O)Nc1nc(Cl)cc(OC)n1`, the Potency result in experiment [1], in [2], in experiment [3], in experiment [4], in experiment [5] and in experiment [6] was “inactive” in each case. The Potency entry in experiment [7], in experiment [8], in [9], in experiment [10], in experiment [12] and in [13] was “inactive” in each case. Also, in experiment [11], the compound was called inactive.
As to `COc1cc(N)c(Cl)cc1C(=O)NC1CN2CCC1CC2` (configuration not stated), the Potency result in experiment [1], in experiment [2], in experiment [3], in experiment [4], in [5] and in [6] was “inactive” each time. The Potency entry in experiment [7], in experiment [8], in experiment [9], in experiment [10], in experiment [12] and in [13] was “inactive” each time. Besides, the Potency result in experiment [14], in experiment [15] and in [16] was “inactive” throughout. The result in experiment [11] was inactive.
`Cc1ccc(OP(=O)(Oc2ccccc2)Oc2ccccc2)cc1`: the Potency result in experiment [1], in [2], in experiment [3], in experiment [4], in experiment [5] and in experiment [7] was “inactive” in each case. Besides, the Potency result in experiment [18], in experiment [10], in [13], in [14] and in [15] was “inactive” in each case. For the same compound, the Potency was 17500 nM (active) in experiment [6], 24700 nM (active) in [17] and 15600 nM (active) in experiment [8]. Also, the call in [11] was inactive. For the same compound, the activity change, positive = activation in [19] was -20.3%.
For the compound `[Cl][Sn]([c]1ccccc1)([c]1ccccc1)[c]1ccccc1`, the Potency in experiment [1] is 1160 nM (active); in experiment [2], 6010 nM (active); in experiment [3], 3660 nM (active); in experiment [4] it was 2060 nM (active); in experiment [5] it was 206 nM (active); in experiment [7], 820 nM (active). The Potency in experiment [17] is 820 nM (active); in experiment [10] it was 677 nM (active); in experiment [20], 580 nM (active); in [13] it was 2610 nM (active); in experiment [14] it was 262 nM (active). Further, the activation in experiment [6] was -23.6% [at 19 µM]; in experiment [18] it was -35.3% [at 19 µM]. Besides, in experiment [19], the activity change, positive = activation was -65.5% [at 19 µM]. Moreover, in experiment [15], the cytotoxicity was -13.5% [at 15.8 µM].
In the case of `Cc1ccc(CCl)cc1`, the Potency result in experiment [1], in experiment [2], in experiment [3], in experiment [4], in experiment [5] and in experiment [6] was “inactive” throughout. Besides, the Potency entry in experiment [7], in experiment [17], in [18], in [8], in experiment [9] and in experiment [10] was “inactive” each time. The Potency result in experiment [12], in experiment [20], in experiment [13], in [15] and in experiment [16] was “inactive” in each case. Moreover, the compound was classed as inactive in experiment [11]. Also, the activity change, positive = activation in experiment [19] is -1.8%.
Take `COP(N)(=S)OC`: the Potency result in [1], in experiment [2], in experiment [3], in experiment [4], in experiment [5] and in [6] was “inactive” throughout. Further, the Potency entry in experiment [7], in [17], in experiment [18], in [8], in experiment [10] and in experiment [12] was “inactive” in each case. Besides, the Potency entry in experiment [20], in experiment [13], in [15] and in [16] was “inactive” throughout. The compound was called inactive in [11]. Further, the activity change, positive = activation in experiment [19] is 3.3%.
